Results on 40 molecules are retold here after PubChem BioAssay (NCATS).

Activity calls are given as the source filed them. Calls come from the whole dose curve.

Chain of Tumor susceptibility gene 101 protein (Homo sapiens) (Q99816 whole entry, looked up): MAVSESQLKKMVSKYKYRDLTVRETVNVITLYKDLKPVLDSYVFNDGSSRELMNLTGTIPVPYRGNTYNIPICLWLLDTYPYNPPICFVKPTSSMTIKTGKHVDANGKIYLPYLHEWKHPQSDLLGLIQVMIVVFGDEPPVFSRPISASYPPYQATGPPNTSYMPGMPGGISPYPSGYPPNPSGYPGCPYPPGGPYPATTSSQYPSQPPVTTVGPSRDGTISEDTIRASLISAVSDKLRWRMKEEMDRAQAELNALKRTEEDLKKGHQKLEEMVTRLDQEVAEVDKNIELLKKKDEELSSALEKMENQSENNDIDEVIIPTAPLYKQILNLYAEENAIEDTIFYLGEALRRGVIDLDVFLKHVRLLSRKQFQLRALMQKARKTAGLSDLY

In the assay the target is Tumor susceptibility gene 101 protein (Homo sapiens) (UniProt Q99816). As to the kind of experiment: qHTS Validation Assay for Iinhibitors of HIV-1 Budding by Blocking the Interaction of PTAP/TSG101 (AID 485342). As to conditions: TSG101-PTAP binding, fluorescence polarization, 4-point titration; series mostly up to 115 µM. The text has this:
NIH Molecular Libraries Probe Production Network [MLPCN]
NIH Chemical Genomics Center [NCGC]
PI Name: Dr. Eric Freed, NCI
Stages of the HIV-1 replication cycle, specifically virus assembly and release, provide underexploited targets for the development of novel antiviral inhibitors. The late stages of HIV-1 replication are mediated by the Gag precursor protein, Pr55Gag. Expression of Pr55Gag is both necessary and sufficient for the production of virus-like particles from Gag-expressing cells. The Gag protein hijacks key host proteins involved in endocytic machinery of the host cell to promote endosomal processing and viral budding. The budding process requires a direct interaction between a […] (PTAP) motif in the p6 domain of Gag and the cellular endosomal sorting protein known as Tsg101. In this way, the Gag PTAP motif promotes the host cells to recruit viral particles to the plasma membrane where the new viral particles are released, effectively turning the host cells into viral factories. A fluorescence anisotropy assay has been developed to quantitatively measure the PTAP-Tsg101 interaction which can be used to screen for inhibitors of this interaction.
NCGC Assay Protocol Summary:
Two uL of the Tsg101 binding domain in buffer (10 mM HEPES pH 7.5; 0.15 M NaCl, 0.01% Tween 20; 3 mM EDTA;0.1 mM TCEP) was dispensed into Greiner black MB 1536-well plates (final concentration 10 uM). Then, 23 nL of compounds or DMSO were delivered to each well using a pin tool. Finally, 2 uL of a FITC-labeled peptide containing the PTAP motif (1) in the same buffer was dispensed (50 nM final concentration) and the binding was allowed to proceed for 20 min. at r.t. Fluorescent polarization was determined using FITC excitation and polarized emission filters on a Perkin Elmer Viewlux.
Keywords: Tsg101, PTAP, Gag, HIV, fluorescent polarization, MLSMR, MLPCN, NIH Roadmap, qHTS, NCGC
Regarding `CCCN1CCC[C@@H](c2cccc(O)c2)C1`, the molecule was classed as inactive.
Take `c1ccc2c(c1)[I+]c1ccccc1-2`: the molecule was called inactive.
On to `C[C@]12Cc3cn4c(nc3C=C1CCC1C2CC[C@@]2(C)[C@H]1CC[C@@]2(O)C#N)nc1ccccc14` (stereo not given in full), for which the result was inactive.
For the molecule `CC(=O)OCC1=C(C(=O)O)N2C(=O)[C@@H](NC(=O)CCC[C@@H](N)C(=O)O)[C@H]2SC1`, the molecule was classed as inactive.
On to `N[C@@H](Cn1oc(=O)[nH]c1=O)C(=O)O`, for which the molecule was called inactive.
On to `C=CCN1C[C@@H](C)N([C@H](c2ccc(C(=O)N(CC)CC)cc2)c2cccc(OC)c2)C[C@@H]1C`, for which the molecule was called inactive.
Regarding `NC(=O)COc1c(F)cc(SCCNS(=O)(=O)c2ccccc2)cc1F`, the outcome was inactive.
For `O=c1c2ccccc2[se]n1-c1ccccc1`, the call was inactive.
For the molecule `CN1CC[C@@]2(C)c3cc(OC(=O)Nc4ccccc4)ccc3N(C)[C@@H]12`, the molecule was classed as inactive.
Consider `CC12NC(Cc3ccccc31)c1ccccc12` (stereo not given), for which the outcome was inactive.
With `CCn1cnc2c(Nc3cccc(Cl)c3)nc(N[C@@H]3CCCC[C@@H]3N)nc21`, the molecule was called inactive.
Take `NC(=O)CI`: the molecule was classed as inactive.
`NC(Cc1ccc(N(CCCl)CCCl)cc1)C(=O)O` (stereo not given): the call was inactive.
Regarding `O=C1C=CC(=O)C=C1`, the molecule was called inactive.
Take `c1ccc2c(N3CCNCC3)cccc2c1`: the call was inactive.
Regarding `Nc1ccc(CCN2CCN(c3cccc(C(F)(F)F)c3)CC2)cc1`, the molecule was classed as inactive.
Take `CNc1ccc2oc(C[C@H]3O[C@@]4(CC[C@H]3C)O[C@H]([C@H](C)C(=O)c3ccc[nH]3)[C@H](C)C[C@H]4C)nc2c1C(=O)O`: the molecule was called inactive.
For `CCN(CCCl)Cc1ccccc1Br`, the result was inactive.
For `O=C1CC[C@@]2(O)C3Cc4ccc(O)c5c4C2(CCN3CC2CC2)[C@H]1O5` (stereo not given in full), the molecule was classed as inactive.
As to `C#CCN[C@H](C)Cc1ccccc1`, the molecule was called inactive.
Consider `Cc1[nH]c2ccc(O)cc2c1CCN`, for which the call was inactive.
On to `COc1ccc2[nH]c3c(c2c1)CCNC3`, for which the outcome was inactive.
For `O=[N+]([O-])c1ccc2nc(N3CCNCC3)ccc2c1`, the outcome was inactive.
As for `NC(=O)c1ccc(OCC(O)CN2CC=C(c3ccc(F)cc3)CC2)cc1` (stereo not given), the molecule was called inactive.
Regarding `N#CCCN`, the molecule was called inactive.
Next, `NNC(N)=O`: “inactive”; `CP(=O)(O)C1=CCNCC1`: “inactive”.
As for `O=S1(=O)N(CCN2CC=C(c3c[nH]c4cc(F)ccc34)CC2)c2cccc3c2N1CCC3`, the call was inactive.
`NC(N)=Nc1ccc2[nH]c3c(c2c1)C[C@@]1(O)[C@H]2Cc4ccc(O)c5c4[C@@]1(CCN2CC1CC1)[C@H]3O5`: the molecule was called inactive.
As for `COc1ccc2c(c1)/C(=C/c1cnc[nH]1)C(=O)N2`, the result was inactive.
In the case of `COc1ccc(OC)c(C(O)C(C)N)c1` (stereo not given), the result was inactive.
Consider `C[C@H](Cc1ccc2c(c1)OC(C(=O)O)(C(=O)O)O2)NC[C@H](O)c1cccc(Cl)c1`, for which the outcome was inactive.
Next, `CC(N)Cc1c[nH]c2ccc(O)cc12` (stereo not given): “inactive”; `O=C(O)c1cc[c]([Hg][Cl])cc1`: “inactive”.
For the molecule `NC(N)=NOCC[C@H](N)C(=O)O`, the molecule was called inactive.
Turning to `C[N+]1(C)C2CCC1CC(OC(=O)c1c[nH]c3ccccc13)C2` (stereo not given), the result was inactive.
As for `C=CCN(C1=NCCN1)c1c(Cl)cccc1Cl`, the outcome was inactive.
`C[N+]1(C)CCN(c2ccccc2)CC1`: the molecule was classed as inactive.
Regarding `CCCCCCCCCCCCCC(=O)O[C@@H]1[C@@H](C)[C@@]2(O)[C@@H](C=C(CO)C[C@@]3(O)C(=O)C(C)=C[C@@H]23)C2C(C)(C)[C@@]21OC(C)=O` (stereo not given in full), the molecule was called inactive.
`CN(N=O)c1ccc(O)c(O)c1`: the result was inactive.
